# Most compounds without a hit are left out; they make up all but 15% or so of the library.
# DT40 TDP1 no CPT = qHTS for Inhibitors of human tyrosyl-DNA phosphodiesterase 1 (TDP1): qHTS in cells in absence of CPT; DT40 Tdp1-/- hTDP1 cells, no CPT, ATP luminescence, 48 h; Potency, µM (series often up to 46.2 µM), without a hit: at the highest dose activity change, negative = growth inhibition, usual class: inhibitors; 420,000 tested, 15% active; note: nearly all actives have a fitted effect of over 55% in size
#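 Growth of hTDP1-complemented DT40 Tdp1-knockout cells is measured by ATP luminescence after at least 48 hr compound exposure at 37 °C, with DMSO substituting for the 20 nM CPT used in the parallel screen.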
# RORgamma inh = qHTS for inhibitors of ROR gamma transcriptional activity. Nuclear receptor ROR-gamma (Mus musculus), P51450. Drosophila S2 Gal4-RORgamma UAS-luciferase reporter, 20 h. Potency, µM (doses to about 53.6 µM), for the others: at the highest dose activity change, negative = inhibition, actives largely listed as inhibitors. 310,000 tested, 5.4% active. AID 2551, 2010; note: nearly all actives have a fitted effect of over 60% in size
#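 Schneider cells (Drosophila), stable Gal4 DBD–ROR gamma + UAS-luc; 1 hr cmpd preincubation; Cu2+ induction 700 uM final; 20 hr ambient; luminescence.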
# Gal4-VP16 FLuc = VP16 counterscreen qHTS for inhibitors of ROR gamma transcriptional activity | Drosophila S2 Gal4-VP16 UAS-luciferase, luminescence, 20 h | Potency, µM (series often up to 53.6 µM), for the others: at the top dose activity, negative = inhibition, hits mostly inhibitors | 310,000 tested, 3.5% active | AID 2546, 2010;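 note: Gal4-VP16 expression switched on by copper sulfate through the metallothionein promoter; nearly all actives have a fitted effect of over 50% in size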
# ELG1 DNA repair = qHTS screen for small molecules that inhibit ELG1-dependent DNA repair in human embryonic kidney (HEK293T) cells expressing luciferase-tagged ELG1. HEK293T ELG1-luciferase reporter, luminescence, 16 h; DNA damage induced by 5-fluorouridine. Potency, µM (top dose mostly 46.1 µM), without a hit: at the highest dose activity change, negative = inhibition, usual class: inhibitors. 330,000 tested, 2.3% active. AID 504467, 2011; note: nearly all actives have a fitted effect of over 55% in size
#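 Quantitative HTS, concentration-response format. 2,000 cells/well co-treated with 5-fluorouridine and compound, 16 hr in 5% CO2 at 37 °C; ONE-Glo luminescence read after 30 min.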
# DT40 TDP1 CPT = qHTS for Inhibitors of human tyrosyl-DNA phosphodiesterase 1 (TDP1): qHTS in cells in presence of CPT. chicken DT40 Tdp1-/-;hTDP1 cells + 20 nM CPT, ATP luminescence, 48 h. Potency, µM (top dose mostly 46.2 µM), without a hit: top-dose activity change, negative = growth inhibition, actives largely listed as inhibitors. 420,000 tested, 12% active; note: nearly all actives have a fitted effect of over 55% in size
#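 Chicken DT40 Tdp1-/- cells stably complemented with human TDP1 were seeded at 400 cells/well in medium containing 20 nM camptothecin, exposed to pin-transferred compounds, and grown at 37 °C for at least 48 hr. Viability was read as ATP luminescence.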
# 12-LOX inh = Primary qHTS assay for inhibitors of human arachidonate 12S-lipoxygenase (ALOX12): Round 2; Polyunsaturated fatty acid lipoxygenase ALOX12 (Homo sapiens), P18054; Potency, µM (doses to about 108 µM), for the others: top-dose activity change, negative = inhibition, hits mostly inhibitors; purified 12hLO, xylenol orange hydroperoxide absorbance; 580,000 tested, 1.1% active
# Target sequence (P18054 whole entry, looked up): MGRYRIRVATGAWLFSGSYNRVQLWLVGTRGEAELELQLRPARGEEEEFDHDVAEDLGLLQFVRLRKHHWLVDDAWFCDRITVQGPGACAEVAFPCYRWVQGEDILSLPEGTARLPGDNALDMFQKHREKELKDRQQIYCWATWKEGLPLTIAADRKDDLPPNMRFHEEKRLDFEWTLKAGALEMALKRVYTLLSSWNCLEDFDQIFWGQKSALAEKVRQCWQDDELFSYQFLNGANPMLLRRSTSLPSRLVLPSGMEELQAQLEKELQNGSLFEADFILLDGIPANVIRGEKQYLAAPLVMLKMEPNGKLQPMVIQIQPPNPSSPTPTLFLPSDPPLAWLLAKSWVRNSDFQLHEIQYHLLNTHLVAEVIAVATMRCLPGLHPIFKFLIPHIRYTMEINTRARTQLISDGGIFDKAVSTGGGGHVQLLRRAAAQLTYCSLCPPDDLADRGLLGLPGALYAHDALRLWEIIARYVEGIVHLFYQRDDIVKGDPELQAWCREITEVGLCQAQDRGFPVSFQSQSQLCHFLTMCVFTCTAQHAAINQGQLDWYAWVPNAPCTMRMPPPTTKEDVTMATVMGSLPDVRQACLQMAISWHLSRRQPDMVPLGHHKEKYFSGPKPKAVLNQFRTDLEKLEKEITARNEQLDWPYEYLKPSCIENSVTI
#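 Hydroperoxide product was detected by ferrous iron/xylenol orange as the 573 to 405 nm absorbance ratio. Arachidonic acid at 40 uM (final) was turned over for 30 min at room temperature by 150 nM human 12hLO, pH 7.0 Hepes buffer, after 15 min compound preincubation.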
# * marks the source's active call; other numbers are inactive results; ? = inconclusive; / = not tested or not shown; ! = not active in a repeat; [ ] = dose if it differs, or a comment. Calls come from the whole dose curve; as a rule, active = well fitted curve in the direction sought with a large enough effect; inconclusive = small, poorly fitted or top-dose-only effect, or another doubt; inactive = no such curve, though single readings can be large; an effect the other way counts as inactive or inconclusive. % is set by controls: 0 for no effect and ±100 for the full control effect; potency is the fitted concentration of half-maximal effect.
SMILES,DT40 TDP1 no CPT,RORgamma inh,Gal4-VP16 FLuc,ELG1 DNA repair,DT40 TDP1 CPT,12-LOX inh
Cc1ccccc1CCNC(=O)Cn1cc(C(N)=O)c2ccccc21,/,/,/,/,/,21%
Cc1nc(Cl)c(C(=O)NCc2ccccc2)c(C)c1[N+](=O)[O-],-2%,-3%,-7%,-6%,-3%,8%
CCOC(=O)C1=C(N)Oc2cc(O)ccc2C1c1ccc(Br)cc1 (configuration not stated),-14%,9%,-15%,29%,-28%,25µM*!
CC1(C)CN(C(=O)Cn2cc(C(F)(F)F)ccc2=O)C[C@]1(C)O,/,/,/,/,/,26%
CCN(CC)c1ccc(/C=c2\sc3nnc(-c4ccccc4Cl)n3c2=O)cc1,?,4%,12%,0%,?,24%[57.4 µM]
CCC(=O)Nc1cccc(C(=O)/C=C/c2cc(Br)ccc2OC)c1,4.1µM*,11µM*,?,?,2.9µM*,0%
Cc1ccc(-n2c(SCC(=O)NC3CCS(=O)(=O)C3)nc3ccccc3c2=O)c(C)c1 (configuration not stated),16µM*,/,/,/,?,9%
O=C(c1ccccc1F)N1CCN(c2ccccc2F)CC1,-28%,-5%[10 µM],-2%,-9%,-12%,0%
O=C(CCSc1ccccc1)Nc1nc2c(s1)CCCC2,10µM*,-35%,-6%,?,?,-24%
O=C1NCCOCCN(S(=O)(=O)c2cccc3nsnc23)[C@@H]2CCCC[C@H]12,/,/,/,/,/,30%
CCc1ccc(S(=O)(=O)c2nnn3c2nc(NC2CCCC2)c2ccccc23)cc1,/,/,/,/,/,2%[6.33 µM]
COc1ccc(SCC(=O)c2ccc(O)cc2O)cc1,/,/,/,/,/,40µM*
CCCc1nc2ccccc2c(=O)n1/N=C/c1ccc(O)cc1,?,25%,-12%,12µM*,?,0%
C=CC[C@@H](Cc1ccc(F)cc1)C(=O)OC[C@H]1CCCN1C(=O)[C@@H](CC=C)CC(=O)N(CCO)Cc1ccccc1,13µM*,/,/,-24%,15µM*,6%
COC1CCC12CCN(C(=O)c1ccncc1)CC2 (configuration not stated),/,/,/,/,/,17%
CCC(=O)N1CCN(c2ccccc2NC(=S)NC(=O)c2cccc([N+](=O)[O-])c2)CC1,?,7.9µM*,?,?,?,-22%
Cc1cccc(NC(=O)CCNS(=O)(=O)c2cccc3nonc23)c1C,1%,1%,2%,-7%,5%,-1%
COC(=O)N1CCC2(CCCN(Cc3cc(C(F)(F)F)cc(C(F)(F)F)c3)C2)CC1,1%,-5%,13%,/,-2%,-4%[57.4 µM]
COc1ccc(S(=O)(=O)N2CCN(CC(=O)Nc3cccc(F)c3)CC2)cc1,-3%,42%,-3%,-9%,-7%,0%
Nc1nc(SCC(=O)Nc2ccc(Br)cc2F)n[nH]1,-16%,-7%,13%,14%,-22%,154%
O=S(=O)(Nc1nc2ccccc2nc1N1CCN(c2ccccc2F)CC1)c1ccc(Cl)cc1,?,-6%,-17%,18µM*,?,?
CCOC(=O)c1sc(NC(=S)NC(=O)C2CC2)cc1C,-29%,1µM*,1µM*,?,-5%,-4%
CCCCn1nc(C(=O)NCCc2ccc(S(N)(=O)=O)cc2)c2ccccc2c1=O,/,/,/,/,/,-26%
CCCCn1c(NC(=O)CC)c(C#N)c2nc3ccccc3nc21,-16%,0%,-17%,0%,-2%,0%
CCCCn1c(SCc2ccc(C(=O)OC)o2)nc2cc(S(N)(=O)=O)ccc21,9.2µM*,-16%,10µM*,10µM*,3.3µM*,-29%
SMILES,DT40 TDP1 no CPT,RORgamma inh,Gal4-VP16 FLuc,ELG1 DNA repair,DT40 TDP1 CPT,12-LOX inh
Cc1nn(Cc2ccccc2)c2sc(C(=O)N3CCN(Cc4ccc5c(c4)OCO5)CC3)cc12,?,16%,-2%,/,16µM*,13%
O=C(Cc1cccs1)N(Cc1cccs1)C1(C(=O)NC2CCCCC2)CCCCC1,16µM*,-9%,-1%,-22%,26µM*,1%
O=[N+]([O-])c1cc(S(=O)(=O)N2CCCCCC2)ccc1F,10µM*,5.6µM*,4.5µM*,?,7.3µM*,-7%
COc1ccc2cc(C(=O)/C=C/c3ccc(C(=O)O)cc3)ccc2c1,/,/,/,/,/,-21%
Cc1nn(-c2ccccc2)c(Cl)c1C(=O)NCCCCNC(=O)c1c(C)nn(-c2ccccc2)c1Cl,-5%,42%,2%,16µM*,4%,14%
Cc1nnc(SCc2ccccc2Cl)c2cc3occc3n12,16µM*,/,/,/,?,-15%
O=C(c1cnc(N2CCCCC2)c2ccccc12)N1CCN(c2ccc(Cl)cc2)CC1,23µM*,/,/,/,15µM*,-24%
Cc1cc(C)c2nc(N3CCC(C(=O)N4CCN(c5ncccn5)CC4)CC3)sc2c1,?,17%,8%,?,16µM*,5%
COc1ccc(-c2c(C#Cc3ccsc3)c3ccccc3n2C)cc1,23µM*,?,0%,?,21µM*,-29%
Cc1cccc(C(=O)NC(NC(C)C)C(Cl)(Cl)Cl)c1 (configuration not stated),/,/,/,/,/,0%
COC(=O)c1c(NC(=O)CN2C(=O)NC3(CCC(C)CC3)C2=O)sc2c1CCC2 (configuration not stated),16µM*,/,/,?,15µM*,1%
CCCCOc1ccc2c(C)c(C)c(=O)oc2c1C,/,/,/,/,/,0%
CCCN(CC1CC1)C(=O)c1c(OCC2CC2)cc(=O)n2c1CCCCC2,/,/,/,/,/,70%
O=S(=O)(c1ccccc1)N1CCC2(CC1)OCCN2S(=O)(=O)c1cccs1,21µM*,/,/,-4%,?,1%
COc1ccc(-c2nc(-c3cccs3)sc2-c2ccc(OC)cc2)cc1,/,/,/,/,/,-25%
CCNC(=O)C1(C)CCCN(Cc2ccc(Oc3ccccc3)cc2)C1 (configuration not stated),18µM*,/,/,/,13µM*,-16%
O=C(N1C[C@@H](CO)[C@H](c2ccncc2)C1)C1(c2ccccc2)CC1,/,/,/,/,/,52%
COC(=O)C1=C(C)N(Cc2ccccc2)C(=NCC(C)C)N[C@H]1c1ccc(Br)cc1,/,1.8µM*,7.1µM*,/,/,/
CC1=CC(C)(C)Nc2ccc(OC(=O)CCN3C(=O)c4ccccc4C3=O)cc21,3.7µM*,?,5.6µM*,5%,3.3µM*,-1%
